An excerpt weighted towards active compounds, which were near 3.4% of everything screened.
ADAM17 inh – ADAM17 inhibition, QFRET primary screen; P78536; inhibition, % at 6.95 µM; recombinant ADAM17, EDANS/DABCYL FRET peptide cleavage; AID 720648; 0.83% of 370,000 active;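 active = inhibition above the mean of compounds lying between control limits plus 3 SD, set per campaign, cut at about 8.5% in these data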
KLK7 zymogen act – activates the human kallikrein-7 zymogen | P49862 | purified proKLK7, EDANS-DABCYL substrate fluorescence; 100% is mature enzyme control, 0% vehicle | activation, % at 7 µM | 0.9% of 370,000 active | AID 652039;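 active = activation above the mean of all tested compounds plus 3 SD, computed per campaign excluding outliers beyond control limits, cut at about 13% in these data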
Target sequence (P49862 whole entry, looked up): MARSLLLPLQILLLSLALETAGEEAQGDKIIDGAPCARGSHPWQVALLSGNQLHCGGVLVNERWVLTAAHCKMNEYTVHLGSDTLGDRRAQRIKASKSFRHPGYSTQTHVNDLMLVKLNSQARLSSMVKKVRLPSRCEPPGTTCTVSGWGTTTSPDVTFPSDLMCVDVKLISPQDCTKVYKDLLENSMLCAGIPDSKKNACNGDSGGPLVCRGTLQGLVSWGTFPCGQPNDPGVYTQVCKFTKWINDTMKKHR
ADAM10 inh – inhibitors of human ADAM10; O14672; recombinant ADAM10, EDANS/DABCYL FRET peptide cleavage, 3 h; inhibition, % at 7 µM; 0.62% of 370,000 active; AID 720582;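 active = inhibition above a per-campaign cutoff equal to the mean of compounds falling between control-based bounds plus 3 SD, cut at about 20% in these data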
CendR NRP1 mod – modulators of CendR peptide binding to human neuropilin-1. AID 602438. FAM-RPARPAR peptide binding to NRP-1, fluorescence polarization. O14786. 0.85% of 360,000 active. inhibition, % at 25 µM;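 active = inhibition or corrected inhibition above about 18%, plus a signal ratio from 0.5 to 1.5, limit read from the data, passing the limit was not always enough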
HGIII-sPLA2 inh – Inhibits HGIII-sPLA2 liposome hydrolysis, primary screen | QFRET BODIPY PC-A2 liposome hydrolysis, fluorescence | inhibition, % at 12.2 µM | 0.56% of 370,000 active | AID 743126;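 active = inhibition above mean plus 3 SD of compounds lying within the high and low control bounds, cut at about 19% in these data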
ADAM10 confirm – human ADAM10 inhibition, confirmation; shares compounds with ADAM10 inh; ADAM10 QFRET peptide cleavage, EDANS fluorescence; inhibition, % at 6.95 µM; 1% of 2,100 active; AID 743208;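 active = inhibition above about 20% chosen separately for each screening run, limit read from the data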
ADAM17 counter – counter-screen for ADAM10 exosite inhibitors: inhibitors of human ADAM17; shares compounds with ADAM10 inh; ADAM17 QFRET peptide cleavage, EDANS fluorescence; inhibition, % at 6.95 µM; 0.5% of 2,100 active;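 active = mean triplicate inhibition above the solvent-only control wells' mean plus 3 SD, cut at about 12% in these data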
ADAM10 ctr – counter-screen for ADAM17 exosite inhibitors: inhibitors of human ADAM10; shares compounds with ADAM17 inh; recombinant ADAM10, EDANS/DABCYL FRET peptide cleavage, 3 h; inhibition, % at 6.95 µM; 47% of 2,900 active; AID 743256;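 active = mean inhibition over the triplicate runs exceeds the activity threshold set in the earlier primary screen, cut at about 20% in these data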
ADAM17 confirm – human ADAM17 inhibition, confirmation | recombinant ADAM17, EDANS/DABCYL QFRET peptide cleavage | shares compounds with ADAM17 inh | AID 743257 | inhibition, % at 6.95 µM | 65% of 2,900 active;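 active = mean inhibition across replicates above the hit cutoff set in the primary screen, cut at about 8.5% in these data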
A number is an active result.

Screening Cc1ccc(NC(=O)C(C)OC(=O)c2ccc(NS(=O)(=O)c3ccc(F)c(F)c3)cc2)cc1 (stereo not given) returned ADAM17 inh inactive, KLK7 zymogen act inactive, ADAM10 inh inactive, CendR NRP1 mod inactive and HGIII-sPLA2 inh inactive.
For COc1cc(C(O)c2nc(-c3ccc4ccccc4c3)cs2)ccc1F (stereo not given) the results were ADAM17 inh 23, KLK7 zymogen act inactive, ADAM10 inh 49, CendR NRP1 mod inactive, HGIII-sPLA2 inh inactive, ADAM10 confirm inactive, ADAM17 counter inactive, ADAM10 ctr 22 and ADAM17 confirm 15.
For O=C(NCC(c1ccccc1)c1ccccc1)[C@H](Cc1c[nH]c2ccccc12)NC1(C(=O)NC2CCCCC2)CCC1 the results were ADAM17 inh 14, ADAM10 inh 24, HGIII-sPLA2 inh inactive, ADAM10 confirm inactive, ADAM17 counter inactive, ADAM10 ctr 34 and ADAM17 confirm 24.
`NC(=O)C(=O)NN=C1CCC(c2ccccc2)CC1` (stereo not given) gave ADAM17 inh inactive, KLK7 zymogen act inactive, ADAM10 inh inactive, CendR NRP1 mod inactive and HGIII-sPLA2 inh inactive.
Screening COc1ccc(C(=O)Nc2ccc(OCC(F)(F)C(F)F)c(C(F)(F)F)c2)cc1OC returned ADAM17 inh 9.0, KLK7 zymogen act inactive, ADAM10 inh 26, CendR NRP1 mod inactive, HGIII-sPLA2 inh inactive, ADAM10 confirm inactive, ADAM17 counter inactive, ADAM10 ctr 52 and ADAM17 confirm 20.
Screening Cc1ccc(NS(=O)(=O)c2ccc(N3CCN(c4ccc(O)cc4)CC3)c([N+](=O)[O-])c2)c(C)c1 returned ADAM17 inh 10, KLK7 zymogen act inactive, ADAM10 inh 20, CendR NRP1 mod inactive, HGIII-sPLA2 inh inactive, ADAM10 confirm inactive, ADAM17 counter inactive, ADAM10 ctr 32 and ADAM17 confirm 19.
Screening O=C(CNC(=O)c1[nH]cnc1C(=O)NC(c1ccccc1)c1ccccc1)OCc1ccccc1 returned ADAM17 inh 11, KLK7 zymogen act inactive, ADAM10 inh 21, CendR NRP1 mod inactive, HGIII-sPLA2 inh inactive, ADAM10 confirm inactive, ADAM17 counter inactive, ADAM10 ctr 29 and ADAM17 confirm 13.
`Cc1ccc(NCc2ccccc2O)c(C)c1` gave ADAM17 inh inactive, KLK7 zymogen act inactive, ADAM10 inh inactive, CendR NRP1 mod inactive and HGIII-sPLA2 inh inactive.
For CC(C)(C)OC(=O)N1CCC(N[C@@H](Cc2c[nH]c3ccccc23)C(=O)NCCc2c[nH]c3ccccc23)(C(=O)NC2CCCCC2)CC1 the results were ADAM17 inh 9.2, ADAM10 inh 26, HGIII-sPLA2 inh inactive, ADAM10 confirm inactive, ADAM17 counter inactive, ADAM10 ctr 29 and ADAM17 confirm 15.
For CCCNC(=S)Nc1ccc(Nc2ccccc2)cc1 the results were ADAM17 inh inactive, KLK7 zymogen act inactive, ADAM10 inh inactive, CendR NRP1 mod inactive and HGIII-sPLA2 inh inactive.
For CC(CCc1ccc(O)cc1)NC(c1ccccc1)c1ccc(Cl)cc1 (stereo not given) the results were ADAM17 inh 12, KLK7 zymogen act inactive, ADAM10 inh 28, CendR NRP1 mod inactive, HGIII-sPLA2 inh inactive, ADAM10 confirm inactive, ADAM17 counter inactive, ADAM10 ctr 29 and ADAM17 confirm 24.
Screening CN(C)c1ccc(/C=C/c2ccc3ccccc3n2)cc1 returned CendR NRP1 mod inactive.
Screening CC(C)(C)c1ccc2c(c1)OC(C(=O)N/N=C\c1ccccn1)CO2 (stereo not given) returned ADAM17 inh 12, KLK7 zymogen act inactive, ADAM10 inh 21, CendR NRP1 mod inactive, HGIII-sPLA2 inh inactive, ADAM10 confirm inactive, ADAM17 counter inactive, ADAM10 ctr inactive and ADAM17 confirm inactive.
Screening CCn1c(/C=C/c2ccccc2C)nc2ccccc2c1=O returned ADAM17 inh inactive, KLK7 zymogen act inactive, ADAM10 inh inactive, CendR NRP1 mod inactive and HGIII-sPLA2 inh inactive.
For CCOc1ccccc1C(=O)Nc1ccc2nc(C)[nH]c(=O)c2c1 the results were ADAM17 inh inactive, KLK7 zymogen act inactive, ADAM10 inh inactive and HGIII-sPLA2 inh inactive.
For COC(=O)CN1C(c2cccc(Cl)c2)=Nc2ccc(Cl)cc2C1c1ccccc1 (stereo not given) the results were ADAM17 inh 16, KLK7 zymogen act inactive, ADAM10 inh 21, CendR NRP1 mod inactive, HGIII-sPLA2 inh inactive, ADAM10 confirm inactive, ADAM17 counter inactive, ADAM10 ctr inactive and ADAM17 confirm 8.8.
COC(=O)[C@]12C[C@H](CC(=O)NCc3ccc(OC)c(OC)c3)C(=O)N(Cc3ccco3)C1=C[C@H](C1CCCC1)O[C@@H]2C was read as ADAM17 inh inactive, KLK7 zymogen act inactive, ADAM10 inh inactive and HGIII-sPLA2 inh inactive.
Screening C[C@H]1[C@H](NC(=O)c2ccc(C(C)(C)C)cc2)CC[C@@]23CCCN2C(=O)CCC[C@@H]13 returned ADAM17 inh inactive, ADAM10 inh inactive and HGIII-sPLA2 inh inactive.
`CC(=O)c1ccc(N2CCC(c3cc(-c4ccc(Cl)cc4Cl)n[nH]3)CC2)c([N+](=O)[O-])c1` gave ADAM17 inh 13, KLK7 zymogen act inactive, ADAM10 inh 20, CendR NRP1 mod inactive, HGIII-sPLA2 inh inactive, ADAM10 confirm inactive, ADAM17 counter inactive, ADAM10 ctr 44 and ADAM17 confirm 21.
For COc1ccc(CCN2CC(=O)N3CCc4ccc(N5CCOCC5)cc4C3CC2=O)cc1OC (stereo not given) the results were ADAM17 inh inactive, KLK7 zymogen act inactive, ADAM10 inh inactive and HGIII-sPLA2 inh inactive.
For CC(C)(N[C@@H](Cc1c[nH]c2ccccc12)C(=O)NCC(c1ccccc1)c1ccccc1)C(=O)NC1CCCCC1 the results were ADAM17 inh 9.9, ADAM10 inh 21, HGIII-sPLA2 inh inactive, ADAM10 confirm inactive, ADAM17 counter inactive, ADAM10 ctr 40 and ADAM17 confirm 19.
`Cc1cc(C)c(NC(=O)COC(=O)c2cc([N+](=O)[O-])ccc2N2CCOCC2)c(C)c1` gave ADAM17 inh inactive, KLK7 zymogen act inactive, ADAM10 inh inactive, CendR NRP1 mod inactive and HGIII-sPLA2 inh inactive.

Screening results deposited in PubChem BioAssay by several laboratories.
